These results are taken from PubChem BioAssay (NCI).

SMILES strings stand for the structures. Compounds without any hit were thinned out: in the full panel of roughly 83,000, 20% have a hit.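 Values shown are percent growth following 48 h exposure of cells in 96-well plates to a single concentration of compound; below 10 was considered active.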 A number with no mark means an inactive call. Active and inactive are the calls of the source.

Test systems include NCI-H23 lung; NCI-H226 lung; NCI-H322M lung; HOP-62 NSCLC; NCI-H460 lung; NCI-H522 lung; A549/ATCC NSCLC; 786-0 renal; COLO 205 colon; DU-145 prostate; K-562 leukemia; MALME-3M melanoma; MDA-MB-231 breast; RXF 393 renal; SF-268 CNS; SF-295 CNS; SF-539 CNS; UACC-257 melanoma; M14 melanoma; HCT-15 colon.
Holding throughout (assay): NCI-60 one-dose screen, 48 h (100 = growth as untreated, 0 = no growth, -100 = all killed)
What all share (details): 10 µM unless noted

With `N=c1ccn2c(n1)O[C@@H]1[C@@H](O)[C@H](CO)O[C@@H]12`, the growth with NCI-H23 lung was 33.3%; in the assay on NCI-H226 lung it was 92.4%; in the assay on NCI-H322M lung, 82.2%; in the assay on HOP-62 NSCLC it was 47.7%; in the assay on NCI-H460 lung, 12.3%; with NCI-H522 lung, 39.4%. For the same molecule, the growth was 22.2% in the assay with A549/ATCC NSCLC; 31.1% with 786-0 renal; 49.3% in the assay on COLO 205 colon; 51.4% in the assay on DU-145 prostate; 67.1% with K-562 leukemia; 59.1% with MALME-3M melanoma. Besides, the growth was 91.7% with MDA-MB-231 breast; 96.4% in the assay on RXF 393 renal; 65.8% in the assay with SF-268 CNS; 88.7% in the assay with SF-295 CNS; 98.4% with SF-539 CNS; 70.3% with UACC-257 melanoma. For the same molecule, the growth with M14 melanoma was -1.79% (active); with HCT-15 colon, 64.4%.

With `O=C(CCc1nnc(SCc2ccccc2)s1)c1nc2ccccc2[nH]1`, the growth with NCI-H23 lung was 96.4%; with NCI-H226 lung, 102%; in the assay with NCI-H322M lung it was 92.9%; in the assay on HOP-62 NSCLC it was 105%; in the assay on NCI-H460 lung, 105%; with NCI-H522 lung it was 84.4%. The growth with A549/ATCC NSCLC is 86.3%; with 786-0 renal, 91.2%; in the assay with COLO 205 colon, 117%; with DU-145 prostate it was 107%; in the assay with K-562 leukemia, 80.2%; in the assay with MALME-3M melanoma, 83.8%. Moreover, the growth was 77.9% in the assay with MDA-MB-231 breast; 108% in the assay with RXF 393 renal; 100% with SF-268 CNS; 92.1% in the assay with SF-295 CNS; 109% in the assay on SF-539 CNS; 111% in the assay on UACC-257 melanoma. The growth is 108% with M14 melanoma and 81% in the assay with HCT-15 colon.

In the case of `c1ccc(N2CCN(c3nncc4ccccc34)CC2)nc1`, the growth with NCI-H23 lung was 105%; in the assay with NCI-H226 lung, 98.1%; with NCI-H322M lung, 114%; with HOP-62 NSCLC, 102%; in the assay with NCI-H460 lung it was 108%; with NCI-H522 lung, 99.4%. Besides, the growth in the assay on A549/ATCC NSCLC is 100%; in the assay with 786-0 renal, 104%; in the assay on COLO 205 colon, 106%; with DU-145 prostate, 99%; in the assay on K-562 leukemia it was 106%; with MALME-3M melanoma, 109%. The growth in the assay with MDA-MB-231 breast was 108%; with RXF 393 renal it was 108%; in the assay with SF-268 CNS it was 103%; in the assay with SF-295 CNS, 107%; in the assay with SF-539 CNS, 113%; with UACC-257 melanoma, 99%. Moreover, the figures for the growth in the assay with M14 melanoma and in the assay on HCT-15 colon were 102% and 108%, respectively.

Turning to `CC(C)c1ccc(C(=O)Nc2sc3c(CN(C)C)c(O)ccc3c2C(N)=O)cc1`, the growth with NCI-H23 lung was 49.1%; in the assay on NCI-H226 lung, 86.9%; with NCI-H322M lung, 65.5%; in the assay on HOP-62 NSCLC, 64.4%; in the assay with NCI-H460 lung, 72%; with NCI-H522 lung, 43.7%. Besides, the growth was 33% with A549/ATCC NSCLC; 49.6% with 786-0 renal; 47.1% in the assay with COLO 205 colon; 51.9% in the assay with DU-145 prostate; -41.3% (active) with K-562 leukemia; 63.9% with MALME-3M melanoma. In addition, the growth in the assay on MDA-MB-231 breast is 38.5%; in the assay with RXF 393 renal, 12.2%; with SF-268 CNS, 69.3%; in the assay on SF-295 CNS, 61.9%; in the assay on SF-539 CNS, 40.8%; in the assay with UACC-257 melanoma, 9.32% (active). Further, the values for the growth with M14 melanoma and in the assay on HCT-15 colon were 18.5% and -48.7% (active), respectively.

As to `Cc1c(N(C)CS(=O)(=O)O)c(=O)n(-c2ccccc2)n1C`, the growth in the assay on NCI-H23 lung was 109%; in the assay on NCI-H226 lung, 102%; in the assay on NCI-H322M lung it was 96.9%; with HOP-62 NSCLC, 92.7%; in the assay on NCI-H460 lung it was 121%; in the assay with NCI-H522 lung, 89.8%. Also, the growth in the assay on A549/ATCC NSCLC is 97.1%; in the assay with 786-0 renal, 91.5%; in the assay with COLO 205 colon, 115%; in the assay on DU-145 prostate, 112%; with K-562 leukemia, 102%; with MALME-3M melanoma, 94.1%. Also, the growth was 107% in the assay with MDA-MB-231 breast; 115% in the assay on RXF 393 renal; 115% with SF-268 CNS; 98.9% in the assay on SF-295 CNS; 106% in the assay on SF-539 CNS; 108% in the assay on UACC-257 melanoma. Moreover, the growth in the assay with M14 melanoma and in the assay with HCT-15 colon was 103% each time.

For `O=C(/C=C/c1cccnc1)/C=C/c1cccnc1`, the growth with NCI-H23 lung is -5.04% (active); with NCI-H226 lung, 2.94% (active); in the assay on NCI-H322M lung it was 122%; in the assay with HOP-62 NSCLC, 98.9%; with NCI-H460 lung, 18.5%; in the assay with NCI-H522 lung, -91.2% (active). Also, the growth in the assay with A549/ATCC NSCLC was 6.27% (active); in the assay on 786-0 renal, 5.1% (active); with COLO 205 colon, -84.8% (active); in the assay on DU-145 prostate, -29.6% (active); with K-562 leukemia, -15.2% (active); in the assay with MALME-3M melanoma, -8.19% (active). Moreover, the growth with MDA-MB-231 breast is 20.4%; in the assay on RXF 393 renal it was -84.9% (active); in the assay on SF-268 CNS, -64% (active); in the assay with SF-295 CNS, 41.6%; with SF-539 CNS it was -46.1% (active); with UACC-257 melanoma, 31.2%. Further, the results for the growth in the assay with M14 melanoma and with HCT-15 colon were -47.3% (active) and -9.07% (active), respectively.

With `O=C(C(Br)Br)C(Br)C(Br)c1ccccc1` (stereo not given), the growth was 90.1% with NCI-H23 lung; 95% with NCI-H226 lung; 109% with NCI-H322M lung; 109% with HOP-62 NSCLC; 104% in the assay on NCI-H460 lung; -33.3% (active) in the assay on NCI-H522 lung. Moreover, the growth is 98.5% in the assay on A549/ATCC NSCLC; 107% with 786-0 renal; 4.54% (active) in the assay with COLO 205 colon; 87.4% in the assay with DU-145 prostate; 18.9% in the assay on K-562 leukemia; -37.9% (active) in the assay with MALME-3M melanoma. For the same molecule, the growth in the assay on MDA-MB-231 breast is 109%; in the assay on RXF 393 renal, 25.3%; in the assay with SF-268 CNS it was 116%; with SF-295 CNS, 116%; in the assay on SF-539 CNS, 97.2%; in the assay on UACC-257 melanoma, 57.7%. For the same molecule, the growth with M14 melanoma is 81.5%; with HCT-15 colon, 20.5%.
